CF NFkB block – inhibitors of cystic fibrosis induced NF-kB | KKLEB NF-kB-GFP reporter, PAF-induced, GFP fluorescence overnight | inhibition, % at 5 µM | 360,000 compounds, 0.86% hits | AID 588850;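 active means at least 50% inhibition at 5 µM, scaled per plate between neutral and stimulator controls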;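 further: PAF is a Pseudomonas aeruginosa culture filtrate used as stimulus; plate controls were PAF-stimulated DMSO wells for no effect and unstimulated DMSO wells for full effect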
TWEAK-Fn14 inh – blocks TWEAK-Fn14 interaction in a reporter cell assay | inhibition, % at 10 µM | 360,000 compounds, 2% hits | TWEAK-stimulated Fn14 reporter cells, luciferase luminescence, 8 h; in the data active means inhibition above about 50%
Peg3 promoter – reduces Peg3 promoter-driven luciferase expression in HeLa; HeLa PEG-Prom luciferase reporter, luminescence, overnight; inhibition, % at 20 µM; 360,000 compounds, 1.7% hits; AID 588405;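 active means inhibition of at least 50% at 20 µM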
TROY signal inh – inhibitors of TROY-dependent NF-kB signaling. Q293 LMP1-TROYcd NF-kB luciferase reporter, 4 h. inhibition, % at 10 µM. 360,000 compounds, 0.98% hits. AID 1347056;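 active means compounds whose plate-normalised and pattern-corrected inhibition of the luciferase reporter signal at the single screening dose is 50% or more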
HIF-2a block – inhibitors of HIF-2a. 786-0 RCC cells HIF-2a reporter, luciferase luminescence, overnight. inhibition, % at 18.8 µM. 360,000 compounds, 0.72% hits;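 active means inhibition of the luminescence signal of 40% or more relative to plate controls, in a single-dose primary screen at 18.75 µM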
KKLEB cytotox – reduces viability of KKLEB cystic fibrosis airway cells; KKLEB CF airway cells viability, ATPlite luminescence, overnight; stronger effect = lower value; cells stimulated with P. aeruginosa culture filtrate; 360,000 compounds, 0.36% hits; activity change (cytotoxicity), % at 5 µM;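 active means corrected activity change at or below -50% at 5 µM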
* hit, by the source's call. Sampled rows, rich in hits. Any-hit rate of the full collection: about 4%.

SMILES	CF NFkB block	TWEAK-Fn14 inh	Peg3 promoter	TROY signal inh	HIF-2a block	KKLEB cytotox
O=C1/C(=C/c2cccnc2)SC(=S)N1c1ccc(O)cc1	21	60*	37	29	20	-10
Cn1c2ccccc2c(=O)c2ccc(C#Cc3ccc(N)cc3)cc21	8	16	-82	50*	-84	-19
COc1ccc2cc(C(=O)N3CCN(Cc4ccc5c(c4)OCO5)CC3)[nH]c2c1	8	6	-23	16	-37	-5
CCOc1ccc(-c2nnc(N3CCCCC3)c3ccccc23)cc1	8	-9	17	59*	-7	-15
COC(=O)c1ccccc1NC(=O)c1nc(S(=O)(=O)Cc2ccccc2)ncc1Cl	96*	76*	92*	58*	-33	-95*
Cc1sc(NC(=O)c2ccco2)nc1-c1ccc2c(c1)CC(C)N2C(=O)C1CC1 (stereo not drawn)	6	46	55*	25	-187	7
COc1ccc([C@H]2[C@H]3C=CC[C@@H](C)[C@@H]3C(=O)N2Cc2ccccc2)cc1Cl	35	-14	22	22	28	-11
O=C(O)c1ccccc1C(=O)NNc1cccc(Cl)n1	8	-10	-5	-40	2	6
CC(C)(C)OC(=O)NCCCC[C@H](NC(=O)c1[nH]cnc1C(=O)Nc1ccccc1)C(=O)OC(C)(C)C	15	17	53*	7	21	-30
CCOC(=O)c1cnc2ccc(OCC)cc2c1NCc1ccccc1OC	4	72*	9	54*	-40	-10
CC(=O)Cn1cnc2c(cnn2-c2ccc(F)cc2)c1=O	6	-15	-96	-20	-137	1
O=C(Nc1cccc(S(=O)(=O)Nc2ccc(Cl)cc2)c1)c1cc2c(s1)CCCC2	-2	84*	-13	41	-58	-6
CC[C@]12c3[nH]c4ccc(Cl)cc4c3CCN1C(=O)[C@@H](CC(=O)NCC13CC4CC(CC(C4)C1)C3)C[C@@H]2C(=O)N1CCN(C(=O)c2ccco2)CC1	16	44	67*	46	-24	-7
CCN(CC)CCNC(=O)c1cn(CC)c2cc(N3CCN(C(=O)c4ccco4)CC3)c(F)cc2c1=O	-4	-8	19	12	11	5
O=c1cc(C(F)(F)F)nc(SCc2cccnc2)[nH]1	10	9	6	-1	9	3
CC1(C)CC=CC(COC(=O)c2ccccc2C(=O)O)C1 (stereo not drawn)	-20	96*	-88	-30	-131	12
O=C1CC(=O)C(n2cncn2)C(c2ccc(Cl)cc2Cl)C1 (stereo not drawn)	2	64*	-5	-1	18	1
CCOc1ccccc1OCCCC(=O)Nc1cc(S(=O)(=O)N2CCCCC2)ccc1C	-5	-6	22	10	16	22
COc1ccc(CC2C(=O)NC(C)C(=O)N(C)C3Cc4ccc(cc4)Oc4cc(ccc4O)CC(C(=O)NC(C)C(=O)NC(C)C(=O)N2C)N(C)C3=O)cc1 (stereo not drawn)	88*	101*	97*	84*	82*	-45
COCc1c(C(=O)Nc2ccc3nc(N4CCOCC4)sc3c2)oc2ccccc12	3	30	51*	43	-63	6
COc1cccc(NC(=O)c2cc(-c3ccco3)nc3ccccc23)c1	-17	3	16	2	7	4
COc1ccc(/C=C2/SC(=O)N(CCC(=O)Nc3ccccc3)C2=O)cc1OC	60*	-14	10	-9	-10	-54*
COc1ccc(S(=O)(=O)c2ccc(OC)cc2)cc1	-10	1	8	-11	9	4
CCSc1ncc(Cl)c(C(=O)Nc2ccc(S(=O)(=O)Nc3onc(C)c3C)cc2)n1	5	5	9	-6	8	10
Cc1cc(-c2nnc(SCC(=O)Nc3nc(-c4ccc(Cl)cc4)cs3)o2)no1	2	83*	-6	8	2	7
SMILES	CF NFkB block	TWEAK-Fn14 inh	Peg3 promoter	TROY signal inh	HIF-2a block	KKLEB cytotox
CCOc1ccccc1NC(=O)N1CCC(NC(=O)C2CCCCC2)CC1	8	-10	3	18	14	-8
COc1ccc(C2c3ccc4ccccc4c3Oc3ncn(CCCO)c(=N)c32)cc1OC (stereo not drawn)	20	-10	32	-7	9	-24
C[C@@H]1COC(=O)[C@H](NC(=O)OCC2c3ccccc3-c3ccccc32)C/C=C\C[C@@H](CC(=O)N[C@@H](CO)Cc2ccccc2)C(=O)N1	33	2	-10	2	-4	-19
Cn1c(-c2ccc(F)cc2)cnc1SCC(=O)N1CCCCC1	-8	60*	-104	17	-80	1
COc1ccccc1CNCCS(=O)(=O)NN1CCOCC1	-1	-2	-3	-10	9	6
Cc1nc(NC(=O)c2ccco2)sc1C(=O)O	7	59*	42	36	22	-5
COc1ccc2cc3cc(C(=O)Nc4cc(OC)c(OC)c(OC)c4)oc3nc2c1	3	63*	42	26	7	-5
O=C(c1ccccc1)c1ccc(OCCCN2CCCC2)cc1	-3	0	-37	-16	-31	7
CCOc1ccc(/C=N/NC(=O)c2[nH]ncc2Br)c(O)c1	17	76*	-47	24	-134	1
OC[C@@H]1[C@@H](c2ccc(Cl)cc2)C(c2ccc(F)cc2)=NN1c1ccccc1	14	29	85*	18	11	-7
O=C(Nc1ccc(C(F)(F)F)cc1)c1cc(-c2cccnc2)nc2ccc(Br)cc12	0	24	42	17	-3	-14
CC(C)CCCCCCCCCCCCC(=O)NCC(=O)NC1C(C)OC(Nc2ncnc3nc[nH]c23)C(O)C1O (stereo not drawn)	83*	97*	100*	77*	79*	-17
COc1ccc(CC2=C(O)c3ccccc3C(=O)C2=O)cc1	-3	33	-11	17	5	-9
CCNC(=S)N(Cc1cccs1)Cc1cc2cc(OCC)ccc2[nH]c1=O	-7	76*	21	-17	21	4
CCOC(=O)Cc1csc(N/N=C\c2ccccc2OC)n1	-2	-8	-67	-24	-54	5
COc1ccc(-c2nsc3c(N4CCCC4)ncnc23)cc1	-16	95*	6	66*	-44	-38
CC(C)OC(=O)c1sc2nc(-c3ccccc3)ccc2c1N	8	91*	-87	80*	-91	-33
COC(=O)c1sccc1NC(=O)CC1NCCNC1=O (stereo not drawn)	-9	0	13	10	19	7
Cc1ccc(C)c(C(=O)CSc2nnnn2C(C)C)c1	-6	-16	-78	-55	-121	2
Nc1nc(=S)c2[nH]c(=S)[nH]c2[nH]1	8	12	35	7	9	4
